# Structures can show the parent of a compound that is named as a salt.
# What was measured:
# Conditions in all cases: incubation time: 27 h, anaerobic, 37 °C;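 for the amine columns active = adjusted P below 0.05 in both replicates with a change the same way and a mean fold change under 0.8 or over 1.25; inactive = the rest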
# [1] = tested on: Clostridium sporogenes DSM 1664; assay: growth (OD595) fold change vs plate DMSO controls (fold change (ratio)); higher = more growth
# How it was run: (§1)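 The 96-well mGAM cultures had been kept anaerobic for 27 h at 37 °C before being shaken and read at 595 nm. Blank subtraction, compound background correction with 20 µM compound solutions in water, and a calibration factor of 5 turned the readings into OD. Growth is given as the fold change versus the median of plate DMSO controls. Fold changes above 1.5 were set to NA, and the values are means of 2 biological replicates.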
# [2] = tested on: Escherichia coli IAI1; assay: as above
# How it was run: as §1
# [3] = tested on: Klebsiella aerogenes DSM 30053; assay: as above
# How it was run: as §1
# [4] = tested on: Ruminococcus gnavus DSM 108212; assay: as above
# How it was run: as §1
# [5] = tested on: Klebsiella aerogenes DSM 30053; assay: fold change of Histamine concentration vs plate DMSO controls (fold change (ratio)); higher = more amine produced, active = hit call of the paper (significant change in both replicates, either direction)
# How it was run: (§2)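 In 80 µL wells, cultures of four gut bacterial strains in mGAM started at OD 0.1 before a 1:1 dilution and grew anaerobically at 37 °C for 27 h. Compounds were added to 20 µM final, except sweeteners at 50 µM final. After extraction of whole cultures with cold acetonitrile/methanol plus 0.1% formic acid and centrifugation, amines were measured by LC–triple-quadrupole MS in dynamic MRM mode against external calibration curves, with within-batch drift correction. Values give fold change over DMSO controls on the same plate, averaged across 2 biological replicates.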
# [6] = tested on: Clostridium sporogenes DSM 1664; assay: fold change of Tryptamine concentration vs plate DMSO controls (fold change (ratio)); higher = more amine produced, active = hit call of the paper (significant change in both replicates, either direction)
# How it was run: as §2
# [7] = tested on: Ruminococcus gnavus DSM 108212; assay: as above
# How it was run: as §2
# [8] = tested on: Escherichia coli IAI1; assay: fold change of Putrescine concentration vs plate DMSO controls (fold change (ratio)); higher = more amine produced, active = hit call of the paper (significant change in both replicates, either direction)
# How it was run: as §2
# [9] = tested on: Klebsiella aerogenes DSM 30053; assay: as above
# How it was run: as §2
# [10] = tested on: Escherichia coli IAI1; assay: fold change of Cadaverine concentration vs plate DMSO controls (fold change (ratio)); higher = more amine produced, active = hit call of the paper (significant change in both replicates, either direction)
# How it was run: as §2
# [11] = tested on: Klebsiella aerogenes DSM 30053; assay: as above
# How it was run: as §2
# [12] = tested on: Ruminococcus gnavus DSM 108212; assay: fold change of 2-Phenylethylamine concentration vs plate DMSO controls (fold change (ratio)); higher = more amine produced, active = hit call of the paper (significant change in both replicates, either direction)
# How it was run: as §2
SMILES,growth [1],growth [2],growth [3],growth [4],fold change of Histamine concentration [5],fold change of Tryptamine concentration [6],fold change of Tryptamine concentration [7],fold change of Putrescine concentration [8],fold change of Putrescine concentration [9],fold change of Cadaverine concentration [10],fold change of Cadaverine concentration [11],fold change of 2-Phenylethylamine concentration [12]
CCCCS(=O)(=O)N[C@@H](Cc1ccc(OCCCCC2CCNCC2)cc1)C(=O)O [Tirofiban hydrochloride] (20 µM),0.927,0.983,1.01,1.11,0.975 (inactive),0.943 (inactive),1.03 (inactive),0.994 (inactive),1 (inactive),1 (inactive),1.01 (inactive),1.02 (inactive)
COc1cccc2c1C(=O)c1c(O)c3c(c(O)c1C2=O)C[C@@](O)(C(=O)CO)C[C@@H]3O[C@H]1C[C@H](N)[C@H](O)[C@H](C)O1 [Doxorubicin hydrochloride] (20 µM),0.843,1.02,1.03,1.25,1.04 (inactive),0.956 (inactive),0.963 (inactive),0.958 (inactive),0.982 (inactive),1.03 (inactive),1.02 (inactive),0.943 (inactive)
OC[C@@H](O)[C@@H](O[C@@H]1O[C@H](CO)[C@H](O)[C@H](O)[C@H]1O)[C@H](O)[C@@H](O)CO [Lactitol] (50 µM),1.13,0.949,1.01,0.988,0.988 (inactive),0.997 (inactive),0.891 (inactive),0.938 (inactive),1.02 (inactive),0.997 (inactive),0.998 (inactive),0.858 (inactive)
CCCCNC(=N)NC(=N)N [Buformin] (20 µM),1.02,0.988,0.986,1,1.03 (inactive),1.05 (inactive),0.934 (inactive),1.01 (inactive),1.01 (inactive),1.03 (inactive),1 (inactive),0.915 (inactive)
CN1CCN(C(c2ccccc2)c2ccc(Cl)cc2)CC1 (stereo not drawn) [Chlorcyclizine hydrochloride] (20 µM),1.15,1.16,0.997,0.999,1.09 (inactive),0.979 (inactive),0.89 (inactive),1.14 (inactive),1 (inactive),0.889 (inactive),0.981 (inactive),0.919 (inactive)
NC(=O)c1cn(Cc2c(F)cccc2F)nn1 [Rufinamide] (20 µM),0.904,0.974,1.01,0.922,0.998 (inactive),0.969 (inactive),1.02 (inactive),0.999 (inactive),0.995 (inactive),0.98 (inactive),0.985 (inactive),1.02 (inactive)
CCN(CC)CCOC(=O)C1(c2ccc([N+](=O)[O-])cc2)CCCC1 [Nitrocaramiphen hydrochloride] (20 µM),0.793,1.07,0.995,1.02,1.03 (inactive),0.949 (inactive),1.04 (inactive),1.03 (inactive),0.982 (inactive),1.03 (inactive),0.98 (inactive),0.995 (inactive)
O=C(c1ccc(OCCN2CCCCC2)cc1)c1c(-c2ccc(O)cc2)sc2cc(O)ccc12 [Raloxifene hydrochloride] (20 µM),1.19,1.08,1.04,1.2,0.986 (inactive),0.932 (inactive),0.941 (inactive),0.976 (inactive),1.03 (inactive),1.01 (inactive),1.01 (inactive),0.917 (inactive)
COC(=O)[C@H](Cc1ccccc1)NC(=O)[C@H](CC(=O)O)NCCC(C)(C)C [Neotame] (50 µM),1.05,1,1.04,1.07,0.99 (inactive),1.05 (inactive),1.01 (inactive),1.01 (inactive),1.01 (inactive),0.933 (inactive),1.02 (inactive),1.02 (inactive)
Clc1ccc(C(c2ccccc2Cl)C(Cl)Cl)cc1 (stereo not drawn) [Mitotane] (20 µM),1.01,1.04,1.03,1.34,1.01 (inactive),0.997 (inactive),1.01 (inactive),1.03 (inactive),1 (inactive),1.03 (inactive),1.01 (inactive),1.03 (inactive)
OC[C@H]1O[C@H](O[C@H]2O[C@H](CO)[C@@H](O)[C@H](O)[C@H]2O)[C@H](O)[C@@H](O)[C@@H]1O [Trehalose dihydrate] (20 µM),1,1.04,1.08,1.11,0.919 (inactive),0.967 (inactive),1.06 (inactive),1.02 (inactive),0.986 (inactive),0.988 (inactive),1 (inactive),1.09 (inactive)
O=C1CN2Cc3c(ccc(Cl)c3Cl)N=C2N1 [Anagrelide] (20 µM),0.955,1.11,1.05,1.14,0.845 (inactive),1.03 (inactive),1.02 (inactive),1.05 (inactive),0.986 (inactive),1.16 (inactive),1.01 (inactive),0.962 (inactive)
CO[C@@H]1[C@@H](OC(N)=O)[C@@H](O)[C@H](Oc2ccc3c(O)c(NC(=O)c4ccc(O)c(CC=C(C)C)c4)c(=O)oc3c2C)OC1(C)C [Novobiocin sodium salt] (20 µM),1.07,0.922,0.747,0.338,0.858 (inactive),0.754 (inactive),0.176 (active),1.18 (inactive),0.986 (inactive),1.04 (inactive),1 (inactive),0.208 (active)
CCCCC(=O)O[C@H]1CC[C@H]2[C@@H]3CCc4cc(O)ccc4[C@H]3CC[C@]12C [Estradiol Valerate] (20 µM),0.581,0.995,0.996,1.05,0.898 (inactive),0.24 (active),1 (inactive),0.88 (inactive),0.925 (inactive),0.926 (inactive),1.05 (inactive),0.953 (inactive)
COC(=O)[C@H](Cc1ccccc1)NC(=O)[C@@H](N)CC(=O)O [Aspartame] (50 µM),1.05,0.921,0.997,1.01,1.03 (inactive),0.944 (inactive),1.01 (inactive),0.968 (inactive),1.01 (inactive),1.04 (inactive),0.99 (inactive),1.04 (inactive)
COc1ccccc1OCC(O)CN1CCN(CC(=O)Nc2c(C)cccc2C)CC1 (stereo not drawn) [Ranolazine] (20 µM),1.13,1.01,1.13,0.994,0.957 (inactive),1.03 (inactive),1.03 (inactive),0.997 (inactive),1.01 (inactive),1.01 (inactive),1.01 (inactive),1.06 (inactive)
CN1CCCCC1CCN1c2ccccc2Sc2ccc([S+](C)[O-])cc21 (stereo not drawn) [Mesoridazine besylate] (20 µM),1.12,0.991,0.974,0.756,1.1 (inactive),0.992 (inactive),1.02 (inactive),1 (inactive),1.02 (inactive),1.01 (inactive),0.978 (inactive),0.987 (inactive)
C=CCSCC1Nc2cc(Cl)c(S(N)(=O)=O)cc2S(=O)(=O)N1 (stereo not drawn) [Althiazide] (20 µM),1.06,1.11,1.01,1.02,0.981 (inactive),1.03 (inactive),1.24 (inactive),1.21 (inactive),1.03 (inactive),1.06 (inactive),1.12 (inactive),1.66 (active)
CC[N+](CC)(CC)CCOc1cccc(OCC[N+](CC)(CC)CC)c1OCC[N+](CC)(CC)CC [Gallamine triethiodide] (20 µM),1.09,1.02,1.05,0.905,0.862 (inactive),1.12 (inactive),1.09 (inactive),1.06 (inactive),0.945 (inactive),0.947 (inactive),1.04 (inactive),1.06 (inactive)
CCCCOC(=O)c1ccccc1Nc1cccc(C(F)(F)F)c1 [Ufenamate] (20 µM),0.986,1.07,1.07,0.991,0.944 (inactive),1.03 (inactive),1.11 (inactive),1.06 (inactive),0.979 (inactive),1.03 (inactive),1.02 (inactive),1.14 (inactive)
OCCOCCN1CCN(C(c2ccccc2)c2ccc(Cl)cc2)CC1 (stereo not drawn) [Hydroxyzine dihydrochloride] (20 µM),1.07,1.01,1.05,0.906,0.909 (inactive),1.01 (inactive),1.02 (inactive),0.98 (inactive),0.966 (inactive),0.968 (inactive),1.02 (inactive),1.06 (inactive)
Cc1ccc(=O)n(-c2ccccc2)c1 [Pirfenidone] (20 µM),0.978,0.995,0.983,0.984,1.02 (inactive),1.04 (inactive),0.978 (inactive),1.01 (inactive),1.01 (inactive),1.01 (inactive),0.981 (inactive),0.958 (inactive)
CCN(CCCCOC(=O)c1ccc(OC)c(OC)c1)C(C)Cc1ccc(OC)cc1 (stereo not drawn) [Mebeverine hydrochloride] (20 µM),0.955,1.25,0.995,0.632,0.903 (inactive),1.01 (inactive),0.985 (inactive),1.15 (inactive),1.05 (inactive),1.04 (inactive),1.02 (inactive),1.01 (inactive)
O=C(O)CCc1nc(-c2ccccc2)c(-c2ccccc2)o1 [Oxaprozin] (20 µM),1.08,1.04,0.984,1.06,1.04 (inactive),1.03 (inactive),1.03 (inactive),1.01 (inactive),1 (inactive),0.96 (inactive),0.979 (inactive),1.1 (inactive)

# Reference: the supplement of paper PMC12494721
